PubChem BioAssay AID493169 (National Center for Advancing Translational Sciences (NCATS), 2011)
Records with an inconclusive call do not appear. Unmarked numbers belong to inactive results. The source made the active and inactive calls. Calls come from the whole dose curve; as a rule, active = well fitted inhibition curve with a large enough effect; inconclusive = small, poorly fitted or top-dose-only effect; inactive = flat fitted curve, though single readings scatter.

Assay: CHOP2 Reporter Counterscreen Assay for Inhibitors of Ubiquitin-specific Protease USP2a;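 note: activated enterokinase alone at 50 pM in a cell-free format rather than USP2a or CHOP2; nearly all actives have a fitted effect of over 55% in size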
Details: purified enterokinase, fluorogenic substrate, 485/531 nm; series mostly up to 38.3 µM; activity change, negative = inhibition: at the top concentration
Outline: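 Fluorescence (485/531 nm) read 10 min after adding 25nM reporter substrate to 50 pM activated EK preincubated 30 min RT with compound; Tris pH 8.0/CaCl2/CHAPS buffer. Data normalized to buffer-alone inhibition; concentration-response curves fitted.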
% is set by controls: 0 for no effect and ±100 for the full control effect; potency is the fitted concentration of half-maximal effect.

Compound	activity change, negative = inhibition	Potency
CS(=O)(=O)c1nc(-c2ccc(Br)cc2)cc(-c2ccccc2)c1C#N	0.429%	–
COc1ccc(/C=C\C(=O)O[C@@H]2C(O)C(O[C@@H]3OC(C)[C@H](O[C@@H]4OCC(O[C@H]5O[C@H](CO)[C@@H](O)C(O)C5O)C(O)C4O)C(O)C3O)[C@H](OC(=O)[C@]34CCC(C)(C)C[C@@H]3C3=CCC5[C@@]6(C)CC(O)C(O[C@@H]7OC(CO)C(O)[C@H](O)[C@H]7O)[C@@](C)(C(=O)O)C6CC[C@@]5(C)[C@]3(CO)CC4)O[C@H]2C)cc1 (stereo not given in full)	-14.4%	–
Cc1ccc(S(=O)(=O)Nc2ccccc2-c2ccccc2NS(=O)(=O)c2ccc(C)cc2)cc1	-20.3%	–
N#CCc1ccc(NC(=O)/C=C/c2ccc([N+](=O)[O-])o2)cc1	–	10 µM (active)
CCCCCCCCCCC[N+](C)(C)CC/C=C1/c2ccccc2Sc2ccc(Cl)cc21	–	11.2 µM (active)
CCCNC(=O)NCc1ccc(N2CCCC2=O)cc1	0.0304%	–
Cc1ccc(C)c(S(=O)(=O)N2CCN(C(=O)/C=C/c3ccco3)CC2)c1	–	11.2 µM (active)
C[C@@H]1CN([C@@H](C)CO)C(=O)c2cc(NC(=O)CCC(F)(F)F)ccc2O[C@H]1CN(C)S(=O)(=O)c1ccc(Cl)cc1	1.64%	–
COc1cc(C(=O)OCC(=O)Nc2c(F)c(F)c(F)c(F)c2F)cc(OC)c1OC	-0.4%	–
COc1ccccc1C(=O)N1CCN=C1SC	5.64%	–
COC(=O)CSc1nc2c(c(-c3ccco3)c1C#N)CCCC2	4.87%	–
Cc1ccc(NS(=O)(=O)c2cccc(C(=O)OCC(=O)NCc3ccco3)c2)cc1	–	10 µM (active)
O=C1c2ccccc2CCC12N=NCC2c1ccc(Br)cc1 (stereo not given)	-2.24%	–
CC(C)(C)C(=O)Nc1c2c(nc3c1CCC3)CCCC2	-1.85%	–
Cc1noc(/C=C/NCc2cccnc2)c1S(=O)(=O)N(C)CC(=O)N1CCc2ccccc21	-1.33%	–
CN1CCN(CCCCOc2ccc(F)cc2)CC1	0.243%	–
CC1CC(C)CN(C(=O)CSc2nnc(-c3ccc(Cl)cc3)o2)C1 (stereo not given)	3.09%	–
CCCCCCCCCCOC(=O)Cn1c(COc2ccc(C)cc2)[n+](C)c2ccccc21	–	5.62 µM (active)
O=C1N=c2ccccc2=C1c1sc(Nc2ccc(O)cc2)nc1O	–	8.91 µM (active)
COc1ccc(-c2nnn(CC(=O)N3CCOCC3)n2)cc1	2.46%	–

Compound	activity change, negative = inhibition	Potency
CCCNC(=O)CS(=O)Cc1nc(-c2ccccc2C)oc1C (stereo not given)	1.46%	–
CCC(CO)Oc1cc(NCc2cccc(C)c2)c2ncn(C(C)C)c2c1 (stereo not given)	0.286%	–
Cc1ccc(C(=O)Nc2nnc(CC(=O)N/N=C/c3ccc(O)c(O)c3)s2)cc1	–	2.82 µM (active)
CC1CCCC(N2CCN(C(=O)c3cccc(F)c3)CC2)C1 (stereo not given)	-19%	–
Clc1ccc2c(N/N=C/c3ccc(Br)cc3)ccnc2c1	–	7.94 µM (active)
COC(=O)c1ccc(CSc2ncnc3ccccc23)o1	4.44%	–
CC(OC(=O)CN(C)S(=O)(=O)c1ccc(Cl)cc1)C(=O)Nc1ccc(N2CCOCC2)cc1 (stereo not given)	1.51%	–
O=C(c1cccc(F)c1)N1CCN(S(=O)(=O)c2ccccc2)CC1	3.3%	–
Cc1ccc(C(=O)NCCCc2ccccc2)s1	2.08%	–
CC(C)(C)[C@H]1COC(=O)[C@@H](Cc2ccc(F)cc2)C/C=C\C[C@@H](CC(=O)N[C@H](CO)Cc2ccccc2)C(=O)N1	-3.42%	–
CC(C)C(C(=O)O)N1C(=O)/C(=C/C=C/c2ccco2)SC1=S (stereo not given)	–	2 µM (active)
N#Cc1c(-c2cccs2)nc(SCc2ccc(Cl)cc2)[nH]c1=O	-21.8%	–
O=C(NC1CCCCC1)C(c1ccco1)N(C(=O)c1csnn1)c1cccc(F)c1 (stereo not given)	-1.19%	–
Cc1cc(NC(=O)c2cccc(S(=O)(=O)N(C)C)c2)n(-c2ccccn2)n1	-1.67%	–
Cc1ccc(/C(N)=N/OC(=O)Oc2ccccc2)cc1	-0.304%	–
C=CC[C@H](CC(=O)OC(C)(C)C)C(=O)OC[C@@H]1CCCN1C(=O)[C@H](CC=C)CC(=O)N[C@H](CO)Cc1ccccc1	-1.71%	–
CCOc1ccc2[nH]c(=O)c(CN(CCc3ccccc3)C(=O)c3cnccn3)cc2c1	3.23%	–
O=C(Nc1ccc2nc(-c3ccco3)c(-c3ccco3)nc2c1)N1CCN(c2ccccn2)CC1	–	2.82 µM (active)
COc1ccc(-c2cc(C(F)(F)F)nc(S(C)(=O)=O)n2)cc1	-3.17%	–
CN1CCN(S(=O)(=O)c2ccc(N3CCN(S(=O)(=O)/C=C/c4ccccc4)CC3)nc2)CC1	0.276%	–
